# In PubChem BioAssay:
# Active and inactive are the calls of the source. Unless noted, the rule behind the calls is not given here.
# Tests used:
# [1] = compound effects on lung adenocarcinoma cell viability – A549, calcein-AM fluorescence, 48 h, basal, profiling panel (AID 1162); conditions: higher = more signal; note: test concentration not given here
# [2] = compound effects on differentiated 3T3-L1 adipocyte viability – cell-based, 3T3-L1 adipocytes, calcein-AM fluorescence, 48 h, basal, profiling panel (AID 1163); conditions: 3T3-L1 adipocytes viability, higher = more signal; note: test concentration not given here
# [3] = compound effects on hepatocellular carcinoma cell viability – HepG2, calcein-AM fluorescence, 48 h, basal, profiling panel (AID 1164); conditions: higher = more signal; note: test concentration not given here
# [4] = compound effects on multiple myeloma cell viability – MM1S, calcein-AM fluorescence, 48 h, basal, profiling panel (AID 1165); conditions: higher = more signal; note: test concentration not given here
# [5] = calcein-AM signal in unstimulated myeloma cells – cell-based, calcein-AM fluorescence, 48 h, PK04 Diversity Set, profiling panel (AID 1166); conditions: RPMI8226 myeloma viability, higher = more signal;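 note: cells grown under basal conditions without added stimulus; test concentration not given here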
# [6] = JC-1 mitochondrial signal, unstimulated HepG2 cells – cell-based, JC-1 fluorescence, 24 h, 100 nL compound, profiling panel (AID 1167); conditions: HepG2 mitochondrial potential, higher = more signal; note: test concentration not given here
# [7] = JC-1 mitochondrial signal, unstimulated adipocytes – cell-based, JC-1 fluorescence, 3T3-L1 adipocytes, 24 h, 100 nL compound, profiling panel (AID 1168); conditions: JC-1 mitochondrial fluorescence, higher = more signal, called active from +8 up or from −8 down; note: test concentration not given here
# [8] = JC-1 mitochondrial signal, unstimulated myeloma cells – cell-based, JC-1 fluorescence, RPMI8226, 24 h, 100 nL compound, profiling panel (AID 1169); conditions: JC-1 mitochondrial potential fluorescence, higher = more signal; note: test concentration not given here
# [9] = JC-1 mitochondrial signal, unstimulated MM1S myeloma – cell-based, JC-1 fluorescence, 24 h, 100 nL compound, profiling panel (AID 1170); conditions: MM1S mitochondrial potential, higher = more signal; note: test concentration not given here
# [10] = resazurin metabolic signal in A549 cells – cell-based, resazurin fluorescence, 24 h, PK04 Diversity Set, profiling panel (AID 1171); conditions: A549 viability, higher = more signal, called active from +8 up or from −8 down; note: test concentration not given here
# [11] = resazurin metabolic signal in HepG2 cells – cell-based, resazurin fluorescence, 24 h, PK04 Diversity Set, profiling panel (AID 1172); conditions: HepG2 viability, higher = more signal; note: test concentration not given here
# [12] = budding yeast growth changes without added modifier – OD600, strain BY4716, 24 h, basal condition, primary screen (AID 1173); conditions: S. cerevisiae BY4716 growth, OD600, 24 h; higher = more signal, called active from +8 up or from −8 down
# [13] = viability profiling in MM1S myeloma cells – cell-based, resazurin fluorescence, basal, 24 h, PK04 Diversity Set, profiling panel (AID 1174); conditions: higher = more signal, called active from +8 up or from −8 down; note: test concentration not given here
# [14] = biological target: Dihydroorotate dehydrogenase (quinone), mitochondrial (Plasmodium falciparum (isolate 3D7)) (UniProt Q08210); assay: inhibition of P. falciparum DHODH – biochemical, C-terminal His tag, absorbance 600 nm, primary screen (AID 1175); conditions: PfDHODH enzyme, DCIP absorbance 600 nm; higher = more signal, called active from +8 up or from −8 down;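 note: recombinant parasite enzyme with a five histidine tag at its C terminus; test concentration not given here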
# [15] = inhibition of PAO1 biofilm formation – strain PAO1, LB-PBS medium, absorbance 600 nm, primary screen (AID 1176); note: test concentration not given here; conditions: P. aeruginosa PAO1 growth/biofilm, A600, 12 h; higher = more signal
# [16] = growth modulation of vineyard yeast isolate – strain RM11-1a, OD600, basal, 24 h, primary screen (AID 1177);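 note: cultures grown under basal conditions with no added stressor; test concentration not given here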; conditions: S. cerevisiae RM11-1a growth, OD600, 24 h; higher = more signal, called active from +8 up or from −8 down
# [17] = growth of efflux-deficient E. coli DRC39 – strain DRC39, OD650, 24 h, E. coli filamentation inducers, primary screen (AID 1178);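 note: growth measured as culture turbidity by optical density at 650 nm; test concentration not given here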; conditions: E. coli DRC39 acrAB, higher = more signal, called active from +8 up or from −8 down
# [18] = growth of efflux-deficient E. coli DRC39 – strain DRC39, OD650, 48 h, E. coli filamentation inducers, primary screen (AID 1179);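 note: screen aims at cell division blockers that make cells filament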; conditions: E. coli DRC39 delta-acrAB growth, higher = more signal, called active from +8 up or from −8 down
# [19] = viability profiling in RPMI8226 myeloma cells – cell-based, resazurin fluorescence, basal, 24 h, PK04 Diversity Set, profiling panel (AID 1180); conditions: higher = more signal;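 note: RPMI8826 multiple myeloma cell line at 5000 cells per well; test concentration not given here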
# [20] = biological target: E3 ubiquitin-protein ligase XIAP (Homo sapiens) (UniProt P98170); assay: small molecules binding XIAP protein – biophysical, small-molecule microarray, fluorescence 635 nm, primary screen (AID 1181); conditions: higher = more signal;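 note: score merges 667 nm emission and signal to noise over triplicate slides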
# E3 ubiquitin-protein ligase XIAP (Homo sapiens), sequence (P98170 whole entry, looked up): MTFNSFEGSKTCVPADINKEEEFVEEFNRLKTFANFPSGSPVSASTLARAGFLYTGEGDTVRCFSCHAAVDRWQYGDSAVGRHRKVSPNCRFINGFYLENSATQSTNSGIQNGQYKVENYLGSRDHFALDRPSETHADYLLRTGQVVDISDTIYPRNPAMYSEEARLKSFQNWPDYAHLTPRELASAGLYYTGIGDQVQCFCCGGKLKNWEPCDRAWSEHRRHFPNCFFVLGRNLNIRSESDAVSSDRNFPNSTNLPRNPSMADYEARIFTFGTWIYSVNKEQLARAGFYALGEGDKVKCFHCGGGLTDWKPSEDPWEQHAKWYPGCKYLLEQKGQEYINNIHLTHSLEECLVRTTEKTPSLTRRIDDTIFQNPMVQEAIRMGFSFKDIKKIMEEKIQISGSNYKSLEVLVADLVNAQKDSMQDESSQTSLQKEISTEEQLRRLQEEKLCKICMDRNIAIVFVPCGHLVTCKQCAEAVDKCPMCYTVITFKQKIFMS
# Dihydroorotate dehydrogenase (quinone), mitochondrial (Plasmodium falciparum (isolate 3D7)), sequence (Q08210 whole entry, looked up): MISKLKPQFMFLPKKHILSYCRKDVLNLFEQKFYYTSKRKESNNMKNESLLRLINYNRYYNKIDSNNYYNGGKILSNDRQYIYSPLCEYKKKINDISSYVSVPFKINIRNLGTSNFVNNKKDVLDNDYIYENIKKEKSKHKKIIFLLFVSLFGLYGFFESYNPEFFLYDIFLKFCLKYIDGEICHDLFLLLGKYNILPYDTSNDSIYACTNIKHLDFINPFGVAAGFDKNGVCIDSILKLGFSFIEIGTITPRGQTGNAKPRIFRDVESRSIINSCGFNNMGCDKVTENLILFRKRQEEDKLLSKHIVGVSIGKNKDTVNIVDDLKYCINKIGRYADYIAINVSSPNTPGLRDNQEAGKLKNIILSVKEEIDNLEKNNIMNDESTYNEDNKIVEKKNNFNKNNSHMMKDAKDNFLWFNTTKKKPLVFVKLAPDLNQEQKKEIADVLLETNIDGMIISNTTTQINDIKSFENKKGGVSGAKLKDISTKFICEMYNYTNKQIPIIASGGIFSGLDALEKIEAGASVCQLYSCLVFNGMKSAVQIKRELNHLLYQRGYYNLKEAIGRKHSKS
SMILES,z-score [1],z-score [2],z-score [3],z-score [4],z-score [5],z-score [6],z-score [7],z-score [8],z-score [9],z-score [10],z-score [11],z-score [12],z-score [13],composite z-score [14],z-score [15],z-score [16],z-score [17],z-score [18],z-score [19],composite z-score [20]
COCCOC(=O)N1C(=O)[C@@]2(c3cc(C#CCC(C(=O)OC)C(=O)OC)ccc31)[C@H](c1ccc(OCCO)cc1)N1[C@H](c3ccccc3)[C@H](c3ccccc3)OC(=O)[C@H]1[C@@H]2C(=O)N1CCCCCCC1,0.52,0.586,0.496,-0.169,-0.602,0.119,-2.24 (inactive),-0.635,-1.15,0.78 (inactive),-0.0464,1.45 (inactive),0.13 (inactive),0.551 (inactive),0.83 (inactive),2.72 (inactive),-0.599 (inactive),0.0786 (inactive),0.174,0.519
C=CCC(OC(C)=O)[C@@H]1[C@@H](N(Cc2ccc(-c3ccccc3)cc2)C(=O)c2ccc(-c3ccccc3)cc2)c2cc(OCCCO)ccc2N1C(=O)c1ccc2ccccc2n1 (stereo not given in full),0.393,0.167,0.486,-0.265,-0.189,2.22,-0.124 (inactive),-0.742,-0.133,1.67 (inactive),1.16,-0.599 (inactive),1.3 (inactive),-0.149 (inactive),0.149 (inactive),-0.354 (inactive),0.348 (inactive),0.308 (inactive),1.13,-0.0103
C=CCC(OC(C)=O)[C@@H]1[C@@H](N(Cc2cc3ccccc3o2)C(=O)Cc2ccc(OC)cc2)c2cc(OCCCO)ccc2N1C(=O)Cc1ccc(OC)cc1 (stereo not given in full),0.3,1.71,0.128,0.708,-1.74,2.14,-0.184 (inactive),-0.566,0.799,-0.914 (inactive),-1.28,-1.01 (inactive),-0.0297 (inactive),0.707 (inactive),0.198 (inactive),-0.133 (inactive),-0.184 (inactive),-0.578 (inactive),-0.561,0.0345
CC(C)CNC(=O)[C@@H]1c2ccccc2C(=O)N(Cc2ccccc2)[C@H]1c1ccc(CO)cc1,-0.412,0.175,-0.345,0.0234,0.65,0.508,-0.526 (inactive),0.146,-0.139,0.678 (inactive),0.768,-0.21 (inactive),-0.628 (inactive),0.13 (inactive),0.388 (inactive),-0.232 (inactive),0.278 (inactive),0.0254 (inactive),0.19,0.0785
Cc1c(NC(=O)/C(C#N)=C/c2ccc(Cl)cc2)c(=O)n(-c2ccccc2)n1C,1.48,0.22,0.115,0.69,-2.03,0.497,0.585 (inactive),-0.0999,-0.512,-0.354 (inactive),0.244,-0.429 (inactive),0.103 (inactive),-2.14 (inactive),0.888 (inactive),-0.704 (inactive),1.43 (inactive),1.5 (inactive),-0.345,-0.0871
Cc1ccc(S[C@]2(C(=O)NC3CC3)CC(=O)N(Cc3cc(C(F)(F)F)cc(C(F)(F)F)c3)[C@@H]2c2ccc(CO)cc2I)cc1,-0.155,-0.136,0.311,-2.53,-1.81,-0.9,-0.373 (inactive),-0.921,-2.03,0.851 (inactive),0.411,-5.11 (inactive),-2.78 (inactive),-3.55 (inactive),0.944 (inactive),-1.6 (inactive),0.0621 (inactive),0.108 (inactive),-2.23,0.723
COc1ccc([Si](C)(C)[C@H]2[C@H](CCn3cc([C@H](O)c4ccccc4)nn3)O[C@@]3(C(=O)N(c4ccccc4)c4ccccc43)[C@@H]2C)cc1,-0.13,0.885,-1.31,-0.54,-3.18,1.63,0.291 (inactive),-0.932,-0.794,-0.853 (inactive),0.378,0.885 (inactive),-1.82 (inactive),0.413 (inactive),0.131 (inactive),2.12 (inactive),0.346 (inactive),0.0139 (inactive),-1.34,-0.316
C=C(CCCC)C(=O)CC[C@H](OC(=O)c1cccnc1)c1ccc(CO)o1,-0.489,-0.175,0.0768,0.187,-0.0395,-1.48,-0.572 (inactive),-0.577,-0.283,-0.0291 (inactive),-0.476,-1.58 (inactive),-0.464 (inactive),-0.826 (inactive),1.45 (inactive),-0.497 (inactive),-0.47 (inactive),-0.34 (inactive),-0.643,0.0343
